GSIS activator: GLuc luminescence reporter in INS-1E cells, primary screen for activators of glucose-dependent secretion of insulin; AID 743287, 2014; actives 0.61% (n = 370,000); activation, % at 16.6 µM; INS-1E GLuc reporter insulin secretion, 2-3 h;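 active means lowest replicate activation of at least 40%, so every replicate reaches that level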
MLL AF4-AF9 inh: inhibitors of AF4 peptide binding to AF9, primary screen, biochemical, AlphaScreen, biotin-AF4 peptide, FLAG-AF9, single point; Protein AF-9 (Homo sapiens), P42568; actives 0.47% (n = 350,000); inhibition, % at 10 µM;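 active means every replicate reaching a set inhibition limit, whatever the replicate mean, cut at about 25% in these data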
DENV2 CPE: inhibitors of DENV2 cytopathic effect, primary screen, cell-based, plate reader, single concentration; DENV2-infected cells, cytopathic effect rescue; CPE inhibition, % at 9.99 µM; actives 1.7% (n = 350,000); in the data active means CPE inhibition above about 20%, passing the limit was not always enough; tested in BHK-21 cells
RAD52 inh: RAD52 DNA annealing inhibitors, primary screen, biochemical, FRET, single point, set 2; inhibition, % at 18.7 µM; actives 0.46% (n = 360,000); recombinant RAD52 DNA annealing, FRET fluorescence;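 active means every replicate showing at least 50% inhibition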
RAD54 branch: inhibitors of human RAD54 branch migration, primary screen, biochemical, fluorescence, single point. DNA repair and recombination protein RAD54-like (Homo sapiens), Q92698. RAD54 Holliday junction branch migration, FAM/BHQ fluorescence. inhibition, % at 10.4 µM. actives 0.14% (n = 360,000). AID 602329, 2012;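 active means mean normalized replicate activity at least 40 and at least half of replicates scoring 40 or more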;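 further: inhibitors cause a drop in the FAM fluorescence signal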
dFosB activator: activators of delta FosB homodimer, primary screen, biochemical, fluorescence polarization, TAMRA-CDK5 oligo, single point; actives 0.99% (n = 340,000); purified delta FosB; percent of positive-control signal above neutral wells; activation, % at 25 µM; Protein FosB (Mus musculus), P13346; AID 493131, 2011;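 active means mean activation above about 17%, with every replicate also reaching it, limit read from the data, passing the limit was not always enough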
Target sequence (P13346 whole entry, looked up): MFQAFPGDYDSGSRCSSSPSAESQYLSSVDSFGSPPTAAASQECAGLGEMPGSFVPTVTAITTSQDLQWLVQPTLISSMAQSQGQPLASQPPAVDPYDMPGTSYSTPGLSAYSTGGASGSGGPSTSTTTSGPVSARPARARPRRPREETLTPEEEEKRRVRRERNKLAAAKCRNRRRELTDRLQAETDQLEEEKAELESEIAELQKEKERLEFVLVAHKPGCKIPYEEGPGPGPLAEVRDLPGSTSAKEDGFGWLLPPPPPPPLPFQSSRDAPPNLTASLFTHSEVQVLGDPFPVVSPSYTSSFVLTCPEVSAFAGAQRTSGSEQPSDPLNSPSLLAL
Large screens that a line does not name were inactive. Rows were chosen to be rich in hits. Some 3.1% of all compounds tested hit in one or more screens of this group.

CO[C@@H]1CN(C)C(=O)c2cc(NC(=O)CC(F)(F)F)ccc2OC[C@H](C)N(C(=O)c2ccccc2F)C[C@@H]1C	none (no result: RAD54 branch, dFosB activator)
COc1ccc(C)cc1N(CC(=O)Nc1ccc(S(=O)(=O)N2CCOCC2)cc1)S(C)(=O)=O	DENV2 CPE 24
COc1ccc(NC(=O)Nc2cccc3c2O[C@H](CN(C)S(=O)(=O)c2cn(C)cn2)[C@@H](C)CN([C@@H](C)CO)C3=O)cc1	none (no result: dFosB activator)
COc1ccc(C(=O)NC(=S)Nc2ccc3c4c(cccc24)CC3)cc1OC	GSIS activator 96 (no result: MLL AF4-AF9 inh, DENV2 CPE, RAD52 inh)
COC(=O)C1=C[C@@H](C(=O)OC)[C@@H]2C3=C(C(=O)[C@@]2(C)NC(=O)c2ccccc2)[C@H](C)C(C(=O)OC)=C(C(=O)OC)[C@@H]3C1	DENV2 CPE 24
COc1cccc(-c2cc(C(=O)Nc3cc(C)on3)no2)c1	GSIS activator 73 (no result: MLL AF4-AF9 inh, DENV2 CPE, RAD52 inh, RAD54 branch)
COCC(=O)N(C)C[C@H]1Oc2ncc(C#Cc3cccnc3)cc2C(=O)N([C@H](C)CO)C[C@H]1C	DENV2 CPE 24 (no result: dFosB activator)
CC(=O)O[C@H]1C[C@@H]2CC[C@@H]3[C@H](CC[C@@]4(C)[C@H]3C[C@H]([N+]3(C)CCCCC3)[C@@H]4OC(C)=O)[C@@]2(C)C[C@@H]1[N+]1(C)CCCCC1	none (no result: GSIS activator)
CCNC(=O)N(CC)C[C@H]1N[C@@](Cc2ccccc2)(C(=O)OC)[C@H]2C(=O)N(Cc3ccccc3)C(=O)[C@@H]12	DENV2 CPE 37
Cc1noc(C)c1S(=O)(=O)Nc1ccc2c(c1)C(=O)N([C@H](C)CO)C[C@H](C)[C@H](CN(C)Cc1ccccc1)O2	DENV2 CPE 21 (no result: dFosB activator)
CC(=O)Nc1ccc2c(c1)C(=O)N(C)[C@H]1CC[C@H](CC(=O)NC3CCCCC3)O[C@@H]1CO2	none (no result: MLL AF4-AF9 inh, RAD52 inh, dFosB activator)
CC(=O)Nc1ccc(NC(=O)C(C)OC(=O)c2ccc(S(=O)(=O)N3CCCCC3)cc2)cc1 (stereo unspecified)	dFosB activator 58 (no result: GSIS activator)
COc1cccc(C#Cc2ccc3c(c2)[C@@H]2[C@@H](CCN2C(=O)c2ccc(F)cc2)[C@@H](CO)N3)c1	DENV2 CPE 26 (no result: MLL AF4-AF9 inh, RAD52 inh, dFosB activator)
C[C@@H]1CN([C@H](C)CO)C(=O)c2cc(NS(=O)(=O)c3ccc(F)cc3)ccc2O[C@@H](C)CCCCO[C@@H]1CN(C)Cc1ccncc1	DENV2 CPE 33.5 (no result: dFosB activator)
O=C(Nc1cccc(S(=O)(=O)C(F)(F)F)c1)[C@@H]1O[C@H](CO)[C@@H](O)[C@H]1O	GSIS activator 43 (no result: dFosB activator)
C[C@@H]1CC2=C(C(=O)OC(C)(C)O2)[C@H](c2ccc(F)cc2)O1	GSIS activator 56 (no result: RAD54 branch, dFosB activator)
CCOc1ccc(NC(=O)Cn2nnc(C(=O)NCCc3ccc(OC)c(OC)c3)c2N)cc1	dFosB activator 32 (no result: GSIS activator, MLL AF4-AF9 inh, DENV2 CPE, RAD52 inh, RAD54 branch)
CO[C@@H]1CN(C)C(=O)c2cc(NS(=O)(=O)c3ccccc3)ccc2OC[C@@H](C)N(Cc2ccccn2)C[C@@H]1C	none (no result: dFosB activator)
COc1cccc(-c2cc(C(=O)Nc3cccnc3)no2)c1	none (no result: GSIS activator, MLL AF4-AF9 inh, DENV2 CPE, RAD52 inh)
COc1cccc(S(=O)(=O)Nc2ccc3c(c2)OC[C@@H](C)N(Cc2cc(F)ccc2F)C[C@@H](C)[C@H](OC)CN(C)C3=O)c1	none (no result: dFosB activator)
CC(C)CC#Cc1ccc2c(c1)O[C@@H](CN(C)C(=O)c1cccc(F)c1)[C@H](C)CN([C@@H](C)CO)S2(=O)=O	none (no result: dFosB activator)
O=C(NC1CC1)c1cc(Cl)nc2ccccc12	none
COC(=O)c1c(NC(=O)c2ccccc2)sc2c1CC(C)(C)NC2(C)C	none
COC(=O)c1sc(NC(=O)COc2cccnc2[N+](=O)[O-])c(C(=O)OC)c1C	GSIS activator 40.0
CCCc1cc(NCC2CCCO2)n2c(nc3ccccc32)c1C#N (stereo unspecified)	GSIS activator 57 (no result: MLL AF4-AF9 inh, DENV2 CPE, RAD52 inh)
c1ccc2c(C[C@@H]3CNCCN3CCCCC3CCCCC3)cccc2c1	DENV2 CPE 24, dFosB activator inconclusive (no result: GSIS activator)
c1ncc(-c2ccc(C3[C@@H]4CN(Cc5cocn5)C[C@H]3N4)cc2)cn1 (stereo partly specified)	none (no result: RAD54 branch, dFosB activator)
C[C@@H]1CN([C@@H](C)CO)C(=O)c2cc(NC(=O)Nc3ccc(C(F)(F)F)cc3)ccc2O[C@@H](C)CCCCO[C@@H]1CN(C)Cc1ccccc1	DENV2 CPE 127 (no result: dFosB activator)
CCC(=O)Nc1ccc2c(c1)C(=O)N(C)[C@H]1CC[C@@H](CC(=O)NCCc3ccncc3)O[C@@H]1CO2	none (no result: dFosB activator)
CCCC#Cc1ccc2c(c1)O[C@@H](CN(C)CCC)[C@@H](C)CN([C@@H](C)CO)S2(=O)=O	none (no result: dFosB activator)
CC(C(=O)NCCN1CCOCC1)c1ccc([N+](=O)[O-])cc1 (stereo unspecified)	none (no result: RAD54 branch)
COc1ccc(-c2ccc(/C=C3/C(=N)N4C=CSC4=NC3=O)o2)c([N+](=O)[O-])c1	GSIS activator 158.1 (no result: MLL AF4-AF9 inh, DENV2 CPE, RAD52 inh)
O=C(C1CCOCC1)N1C[C@@H]2[C@H](c3ccccc31)[C@H](CO)N2C(=O)Nc1cccc(F)c1	none (no result: dFosB activator)

Bioassay records (PubChem BioAssay)
